According to PubChem BioAssay (NCATS):
Results filed as inconclusive are left out. Calls of active or inactive are those of the source. Calls follow the shape of the dose curve; as a rule, active = well fitted curve in the direction sought with a large enough effect; inconclusive = small, poorly fitted or top-dose-only effect, or another doubt; inactive = no such curve, though single readings can be large; an effect the other way counts as inactive or inconclusive.

experiment: BET inhibitor-based combinations targeting novel dependencies in MECOM-rearranged (r) AML: HNT-34 cell line (AID 2202234); settings: HNT-34 AML viability, CellTiter-Glo luminescence, 48 h; series mostly up to 46 µM; also: nearly all actives have a fitted effect of over 35% in size
How it was run: (§1)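 Luminescent ATP readout (CellTiter-Glo, 15 min at room temperature) after 48 hr drug exposure gave viability. Dose-response curves, normalized to DMSO and empty-well controls, were summarized as area under the curve and its mean-centred Z-score.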
Potency is read from the fitted curve at half-maximal effect.

Compound | Potency
CN(C)NC(=O)CCC(=O)O | inactive
CCCCCCC(C)(C)c1cc(O)c2c(c1)OC(C)(C)C1CC=C(CO)C[C@H]21 (some centres not stated) | 14800 nM (active)
C/C(=C\c1csc(C)n1)[C@@H]1C[C@@H]2O[C@]2(C)CCC[C@H](C)[C@H](O)[C@@H](C)C(=O)C(C)(C)[C@@H](O)CC(=O)O1 | 8.3 nM (active)
CN(C)[C@@H]1C(=O)C(C(N)=O)=C(O)[C@@]2(O)C(=O)C3=C(O)c4c(O)cccc4[C@@](C)(O)[C@H]3[C@H](O)[C@@H]12 | inactive
C[C@H]1CCC/C=C/C2C[C@H](O)C[C@H]2[C@H](O)/C=C/C(=O)O1 (some centres not stated) | 296 nM (active)
COc1cc(C)[nH]c(=O)c1CNC(=O)c1c(C)n([C@H](C)C2CCN(CC(F)(F)F)CC2)c2ccccc12 | inactive
Cc1sc2c(c1C)C(c1ccc(Cl)cc1)=NC(CC(N)=O)c1nnc(C)n1-2 (configuration not stated) | 148 nM (active)
CC(C)C[C@H](CN)CC(=O)O | inactive
CC(C)[C@]12O[C@H]1[C@@H]1O[C@]13[C@]1(O[C@H]1C[C@H]1C4=C(CC[C@@]13C)C(=O)OC4)[C@@H]2O | 74.2 nM (active)
COC(=O)[C@@]12OC[C@]34[C@H]([C@@H](O)[C@@H]1O)[C@@]1(C)CC(=O)C(O)=C(C)[C@@H]1C[C@H]3OC(=O)[C@H](OC(=O)/C=C(\C)C(C)C)[C@@H]24 | 4.2 nM (active)
C[C@]12CC[C@H](O)CC1=CC[C@@H]1[C@@H]2CC[C@]2(C)C(=O)CC[C@@H]12 | inactive

experiment: BET inhibitor-based combinations targeting novel dependencies in MECOM-rearranged (r) AML: UCSD-AML1 cell line (AID 2202235); settings: UCSD-AML1 AML cells viability, CellTiter-Glo, 48 h; series mostly up to 46 µM; also: nearly all actives have a fitted effect of over 40% in size
How it was run: as §1

Compound | Potency
O=C(Nc1ccncc1)C(=O)c1cn(Cc2ccc(Cl)cc2)c2ccccc12 | 332 nM (active)
COCC1(CO)C(=O)C2CCN1CC2 (configuration not stated) | 5250 nM (active)
C/C(=C\c1csc(C)n1)[C@@H]1C[C@@H]2O[C@]2(C)CCC[C@H](C)[C@H](O)[C@@H](C)C(=O)C(C)(C)[C@@H](O)CC(=O)O1 | 5.9 nM (active)
CN(C)[C@@H]1C(=O)C(C(N)=O)=C(O)[C@@]2(O)C(=O)C3=C(O)c4c(O)cccc4[C@@](C)(O)[C@H]3[C@H](O)[C@@H]12 | inactive
COC(=O)[C@]12CCC(C)(C)C[C@H]1[C@H]1C(=O)C=C3[C@@]4(C)C=C(C#N)C(=O)C(C)(C)[C@@H]4CC[C@@]3(C)[C@]1(C)CC2 | 1480 nM (active)
COc1cc(C)[nH]c(=O)c1CNC(=O)c1c(C)n([C@H](C)C2CCN(CC(F)(F)F)CC2)c2ccccc12 | inactive
CC(C)C[C@H](CN)CC(=O)O | inactive
Cc1c(N)nc([C@H](CC(N)=O)NC[C@@H](N)C(N)=O)nc1C(=O)N[C@H](C(=O)N[C@@H](C)[C@H](O)[C@@H](C)C(=O)N[C@@H](C(=O)NCCc1nc(-c2nc(C(=O)NCCC[S+](C)C)cs2)cs1)[C@@H](C)O)C(O[C@H]1O[C@H](CO)[C@H](O)[C@@H](O)[C@H]1O[C@H]1O[C@H](CO)[C@@H](O)[C@H](OC(N)=O)[C@@H]1O)c1cnc[nH]1 (some centres not stated) | inactive
CC(C)[C@]12O[C@H]1[C@@H]1O[C@]13[C@]1(O[C@H]1C[C@H]1C4=C(CC[C@@]13C)C(=O)OC4)[C@@H]2O | 41.7 nM (active)
O=C(CBr)N1CC([N+](=O)[O-])([N+](=O)[O-])C1 | inactive
COC(=O)[C@@]12OC[C@]34[C@H]([C@@H](O)[C@@H]1O)[C@@]1(C)CC(=O)C(O)=C(C)[C@@H]1C[C@H]3OC(=O)[C@H](OC(=O)/C=C(\C)C(C)C)[C@@H]24 | 3.3 nM (active)
C[C@]12CC[C@H](O)CC1=CC[C@@H]1[C@@H]2CC[C@]2(C)C(=O)CC[C@@H]12 | inactive

experiment: BET inhibitor-based combinations targeting novel dependencies in MECOM-rearranged (r) AML: AML-191 cell line (AID 2202236; also: nearly all actives have a fitted effect of over 35% in size); settings: AML-191 viability, CellTiter-Glo luminescence, 48 h; series mostly up to 46 µM
How it was run: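 Luminescent ATP readout (CellTiter-Glo) after 48 hr drug exposure gives viability. Curves span 11 concentrations and are normalized to DMSO and empty wells. Activity is reported as area under the curve and its Z-transform within each cell line.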

Compound | Potency
CN(C)NC(=O)CCC(=O)O | inactive
COCC1(CO)C(=O)C2CCN1CC2 (configuration not stated) | 10500 nM (active)
CCCCCCC(C)(C)c1cc(O)c2c(c1)OC(C)(C)C1CC=C(CO)C[C@H]21 (some centres not stated) | 18600 nM (active)
C/C(=C\c1csc(C)n1)[C@@H]1C[C@@H]2O[C@]2(C)CCC[C@H](C)[C@H](O)[C@@H](C)C(=O)C(C)(C)[C@@H](O)CC(=O)O1 | 10.5 nM (active)
C[C@H]1CCC/C=C/C2C[C@H](O)C[C@H]2[C@H](O)/C=C/C(=O)O1 (some centres not stated) | 332 nM (active)
Cc1c(N)nc([C@H](CC(N)=O)NC[C@@H](N)C(N)=O)nc1C(=O)N[C@H](C(=O)N[C@@H](C)[C@H](O)[C@@H](C)C(=O)N[C@@H](C(=O)NCCc1nc(-c2nc(C(=O)NCCC[S+](C)C)cs2)cs1)[C@@H](C)O)C(O[C@H]1O[C@H](CO)[C@H](O)[C@@H](O)[C@H]1O[C@H]1O[C@H](CO)[C@@H](O)[C@H](OC(N)=O)[C@@H]1O)c1cnc[nH]1 (some centres not stated) | inactive
CC(C)[C@]12O[C@H]1[C@@H]1O[C@]13[C@]1(O[C@H]1C[C@H]1C4=C(CC[C@@]13C)C(=O)OC4)[C@@H]2O | 37.2 nM (active)
COC(=O)[C@@]12OC[C@]34[C@H]([C@@H](O)[C@@H]1O)[C@@]1(C)CC(=O)C(O)=C(C)[C@@H]1C[C@H]3OC(=O)[C@H](OC(=O)/C=C(\C)C(C)C)[C@@H]24 | 6.6 nM (active)
C#CCN(C)[C@H](C)Cc1ccccc1 | inactive
